# Data: PubChem BioAssay (NCI)
# Compounds without any hit were thinned out: in the full panel of roughly 83,000, 20% have a hit.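 Each cell line was grown in a 96-well plate and treated with one concentration of compound for 48 hours. Values below 10 were considered active.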 A number with no mark means an inactive call. The source made the active and inactive calls.
# Experiments:
# Experiment in all cases: NCI-60 one-dose screen, 48 h (100 = growth as untreated, 0 = no growth, -100 = all killed)
# RPMI-8226 leukemia = details: 10 µM unless noted
# OVCAR-5 ovarian = details: 10 µM unless noted
# OVCAR-4 ovarian = details: 10 µM unless noted
# SK-OV-3 ovarian = details: 10 µM unless noted
# IGROV1 ovarian = details: 10 µM unless noted
# OVCAR-3 ovarian = details: 10 µM unless noted
# HS 578T breast = details: 10 µM unless noted
# NCI/ADR-RES ovarian = details: 10 µM unless noted
# T-47D breast = details: 10 µM unless noted
# BT-549 breast = details: 10 µM unless noted
# MDA-MB-435 melanoma = details: 10 µM unless noted
# SW-620 colon = details: 10 µM unless noted
# MCF7 breast = details: 10 µM
# HCT-116 colon = details: 10 µM unless noted
# HCC-2998 colon = details: 10 µM unless noted
# KM12 colon = details: 10 µM unless noted
# OVCAR-8 ovarian = details: 10 µM unless noted
SMILES,growth (RPMI-8226 leukemia),growth (OVCAR-5 ovarian),growth (OVCAR-4 ovarian),growth (SK-OV-3 ovarian),growth (IGROV1 ovarian) [%],growth (OVCAR-3 ovarian),growth (HS 578T breast),growth (NCI/ADR-RES ovarian),growth (T-47D breast),growth (BT-549 breast),growth (MDA-MB-435 melanoma),growth (SW-620 colon),growth (MCF7 breast),growth (HCT-116 colon),growth (HCC-2998 colon),growth (KM12 colon),growth (OVCAR-8 ovarian) [%]
CC/C(=C(\CC)c1ccc(OCC[N+](C)(C)C)cc1)c1ccc(OC)cc1,31.1%,102%,68.5%,86.9%,68.8,51.3%,72.3%,107%,59%,74.5%,86%,68.5%,89%,48.9%,47.9%,51.3%,
CC(=O)Nc1nc2c(s1)CCc1c-2cn(S(=O)(=O)c2ccccc2)c1-c1ccccc1,57.7%,97.4%,84.3%,101%,97.2,80.5%,91.3%,49.7%,,97.7%,59.7%,79.5%,54.2%,57.9%,80.4%,54.9%,
C=C[C@@H]1CCC/C=C/[C@@H]2C[C@H](O)C[C@H]2[C@H](O)/C=C/C(=O)O1,23.6%,,23.8%,20.5%,11.8,-30.8% (active),31.3%,1.8% (active),-40.9% (active),40.6%,12.9%,-15.9% (active),-14.8% (active),-0.456% (active),-23.3% (active),-36.3% (active),21.4
O=S1(=O)N(Cc2ccccc2)[C@@H](Cc2ccccc2)[C@H](O)[C@H](O)[C@H](Cc2ccccc2)N1Cc1ccccc1,-7.2% (active),41.1%,15.4%,6.58% (active),10.3,-22% (active),19.7%,-7.86% (active),7.87% (active),15.7%,-4.2% (active),9.22% (active),,-36.5% (active),-45.7% (active),-41.7% (active),
CC[C@@H](C)[C@H](NC(=O)Cn1cc(CNC(=O)[C@@H](NC(=O)OCc2ccccc2)C(C)C)nn1)C(=O)O,106%,,111%,109%,113,119%,104%,105%,116%,107%,102%,105%,100%,107%,,,96.2
Cn1nc(C(C)(C)C)cc1NC(=O)Cc1ccc(/C=C2\C(=O)Nc3ccccc32)cc1,28.7%,107%,47.6%,60.7%,59,64.5%,74.7%,66.9%,14.9%,35.4%,56%,76.8%,19.2%,33.6%,96.3%,21.7%,
CCOc1ccccc1CN1CCc2nc3cc(C(C)(C)C)[nH]n3c(=O)c2C1,101%,97.9%,101%,110%,99.5,106%,100%,91.8%,98.6%,106%,104%,105%,98%,102%,,98.2%,
O=C1c2cc(Br)ccc2Oc2cc([N+](=O)[O-])ccc2N1c1ccc(I)cc1F,104%,97.7%,94.5%,115%,97.9,109%,101%,99.6%,100%,,102%,94.2%,97.1%,87.5%,102%,100%,
Oc1c(C(Nc2ccccn2)c2cccc(Oc3ccccc3)c2)ccc2cccnc12 (configuration not stated),-50.6% (active),-84.1% (active),-96.7% (active),-90.1% (active),,-96.6% (active),-47.6% (active),-81.1% (active),-71% (active),-74.5% (active),-90.1% (active),-88% (active),-83% (active),-85.3% (active),-84.5% (active),-89.9% (active),
